Screening results as filed in PubChem.
A selection: hits, their analogues and other compounds. The true share with any hit is near 2.4%.
Pol kappa inh = qHTS for Inhibitors of Polymerase Kappa; Potency, µM (doses to about 107 µM), actives largely listed as inhibitors; DNA polymerase kappa (Homo sapiens), Q9UBT6; hit rate 0.53% among 400,000; purified Pol kappa, fluorescent DNA synthesis assay, 10 min
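Pol kappa 10 nM + cpd, 15 min RT; start w/ substrate 50 nM final; fluorescence kinetic read, 0 and 10 min. Neg ctrl: buffer, no enzyme.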
POLB inh = qHTS Assay for Inhibitors of DNA Polymerase Beta; hit rate 1.3% among 340,000; P06746; Pol beta primer extension/strand displacement, fluorescence kinetic; AID 485314, 2010; Potency, µM (highest dose often 114 µM), most hits filed as inhibitors
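10 nM enzyme + cpd, 15 min RT; start with substrate 50 nM final; read 0 min and after 10 min RT. Corrected, normalized data; 4-parameter Hill curve fit.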
WRN inhibitor = qHTS for Inhibitors of WRN Helicase | Bifunctional 3'-5' exonuclease/ATP-dependent helicase WRN (Homo sapiens), Q14191 | hit rate 0.46% among 360,000 | WRN helicase unwinding, fluorescent forked duplex, kinetic | Potency, µM (top dose mostly 114 µM), actives largely listed as inhibitors; note: nearly all actives have a fitted effect of over 55% in size
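Fluorescence dequenching readout, ex 525 nm/em 598 nm, kinetic mode: forked duplex DNA (100 nM final) with adjacent fluorophore and quencher unwound by WRN (20 nM final) with 2 mM ATP. Compound preincubation 15 min, room temperature.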
POLI inh = qHTS for Inhibitors of Polymerase Iota. Potency, µM (titrated, usually from 115 µM), most hits filed as inhibitors. hit rate 1% among 390,000. AID 588590, 2011. Pol iota fluorescent replication assay, 10 min. DNA polymerase iota (Homo sapiens), Q9UNA4
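Fluorescent replication assay read twice, at 0 min and 10 min after adding 50 nM (final) substrate. Enzyme (10 nM) and compounds were first incubated 15 min at room temperature; enzyme-free buffer wells were negative controls.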
Pol eta inh = qHTS for Inhibitors of Polymerase Eta; DNA polymerase eta (Homo sapiens), Q9Y253; recombinant Pol eta, fluorescent DNA replication assay; Potency, µM (highest dose often 114 µM), usual class: inhibitors; hit rate 1.2% among 390,000; AID 588591, 2011
Target sequence (Q9Y253 whole entry, looked up): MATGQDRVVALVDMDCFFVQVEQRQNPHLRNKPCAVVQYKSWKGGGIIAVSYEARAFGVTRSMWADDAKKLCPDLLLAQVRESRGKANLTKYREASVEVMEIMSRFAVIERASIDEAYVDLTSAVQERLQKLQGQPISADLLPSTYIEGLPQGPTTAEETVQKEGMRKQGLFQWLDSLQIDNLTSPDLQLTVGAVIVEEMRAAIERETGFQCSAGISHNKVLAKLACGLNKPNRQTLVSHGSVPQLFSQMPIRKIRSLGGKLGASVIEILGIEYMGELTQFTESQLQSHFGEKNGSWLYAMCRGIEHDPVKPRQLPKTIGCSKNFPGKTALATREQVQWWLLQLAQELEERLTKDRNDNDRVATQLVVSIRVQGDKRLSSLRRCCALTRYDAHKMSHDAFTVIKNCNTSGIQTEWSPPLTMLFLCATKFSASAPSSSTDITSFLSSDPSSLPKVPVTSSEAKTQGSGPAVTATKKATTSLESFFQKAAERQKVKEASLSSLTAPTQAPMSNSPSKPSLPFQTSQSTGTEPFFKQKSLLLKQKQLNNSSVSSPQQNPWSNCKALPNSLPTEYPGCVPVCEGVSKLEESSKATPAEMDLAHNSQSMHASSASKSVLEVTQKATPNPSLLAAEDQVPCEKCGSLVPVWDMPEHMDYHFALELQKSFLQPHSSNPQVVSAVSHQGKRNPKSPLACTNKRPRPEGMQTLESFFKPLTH
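Pol eta (10 nM) was preincubated with compounds for 15 min at room temperature, after which fluorescent replication substrate (50 nM final) was added to start the reaction. Fluorescence was read kinetically at 0 and 10 min.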
FEN1 inh = qHTS Assay for the Inhibitors of Human Flap endonuclease 1 (FEN1); P39748; Recombinant FEN1 flap cleavage, fluorescence, 15 min; Potency, µM (top dose mostly 114 µM), usual class: inhibitors; hit rate 0.35% among 390,000; AID 588795, 2011; note: nearly all actives have a fitted effect of over 65% in size
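Quantitative HTS format: each compound was titrated, incubated with 10 nM nuclease for 15 min at room temperature, then challenged with flap substrate at 50 nM final. Signal change over 15 min gave concentration–effect curves.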
Each line names hits and unclear results; the compound was inactive in the other large screens; ! = not active in a repeat. Calls come from the whole dose curve; as a rule, active = well fitted curve in the direction sought with a large enough effect; inconclusive = small, poorly fitted or top-dose-only effect, or another doubt; inactive = no such curve, though single readings can be large; an effect the other way counts as inactive or inconclusive.

Cc1ccccc1-n1sc2cc(F)ccc2c1=O	WRN inhibitor 14µM, FEN1 inh 79µM
CCCCNC1=CC(=O)C(NCCCC)=CC1=O	POLI inh 32µM (no result: POLB inh)
Cc1ccc(C(c2sc3nc(-c4ccco4)nn3c2O)N2CCN(Cc3ccccc3)CC2)cc1 (centres undefined)	none (no result: WRN inhibitor)
C[C@@](N)(Cc1ccc(O)c(O)c1)C(=O)O	Pol kappa inh 3.5µM! (no result: POLB inh, WRN inhibitor, POLI inh, Pol eta inh, FEN1 inh)
Cc1n[nH]c(C)c1Sc1ccccc1N=Cc1cc(Cl)cc([N+](=O)[O-])c1O	Pol kappa inh inconclusive, POLB inh inconclusive, WRN inhibitor 50.1µM, POLI inh 25.1µM, FEN1 inh 79.4µM
Cc1ccc(S(=O)(=O)NCCC(=O)NC2CCCCC2C)cc1 (centres undefined)	none (no result: POLB inh)
Cc1[nH][nH]c(=O)c1C(c1ccc(-c2ccc(Cl)c(Cl)c2)o1)c1c(C)[nH][nH]c1=O	POLI inh 3.55µM, Pol eta inh inconclusive
COC(=O)/C=C/c1ccc2c(c1)S(=O)(=O)N(Cc1ccc(OC)cc1)[C@H]2CC(=O)OC	none (no result: POLB inh)
CC(=O)Nc1ccc(S(=O)(=O)Oc2cccc(/C=C3\SC(N)=NC3=O)c2)cc1	WRN inhibitor 79µM
CCOC(=O)c1ccc(N2CSC3=C(C#N)C(c4cccs4)CC(=O)N3C2)cc1 (centres undefined)	FEN1 inh inconclusive
Cc1c(C(=O)OC(C)C)sc(NC(=O)C2c3ccccc3Oc3ccccc32)c1C(=O)OC(C)C	Pol kappa inh inconclusive, POLB inh inconclusive, POLI inh 89.1µM (no result: WRN inhibitor)
Cc1[nH][nH]c(=O)c1C(c1ccc(-c2ccc(F)cc2)o1)c1c(C)[nH][nH]c1=O	POLB inh inconclusive, POLI inh 7.08µM
Cc1ccc2ccc3c(c2n1)NS(=O)(=O)c1ccc(C(F)(F)F)cc1-3	POLI inh inconclusive (no result: POLB inh, WRN inhibitor, Pol eta inh)
COc1cc(/C=C/C(=O)O)cc(S(=O)(=O)NC2CCCC2)c1OC	none
Cc1nc2ccccc2c(=O)n1Cc1ccco1	none
COc1ccc(CN2[C@@H](CC(=O)O)c3ccc(/C=C/C(=O)O)cc3S2(=O)=O)cc1	Pol kappa inh 35.5µM, POLI inh 50.1µM (no result: POLB inh, WRN inhibitor, Pol eta inh)
O=C(Nc1ccccc1F)c1cnn2c1NC(=C1CC1)C=C2C(F)F	POLI inh inconclusive (no result: POLB inh, WRN inhibitor, Pol eta inh)
Cc1ccc(CNC(=O)c2ccc3c(=O)n(CCCN4CCCC4=O)c(=S)[nH]c3c2)cc1	POLB inh 31.6µM
O=Nc1[nH]c(=O)c(/C=C(\O)c2ccccc2)nc1NO	POLB inh inconclusive, POLI inh 4µM, Pol eta inh inconclusive, FEN1 inh inconclusive
CCCCSc1nnc2c(n1)OC(c1ccc(Br)s1)Nc1ccccc1-2 (centres undefined)	none (no result: WRN inhibitor)
COc1cccc(CNC(=O)CC(c2ccc(F)cc2)N2Cc3ccccc3C2=O)c1 (centres undefined)	POLI inh inconclusive (no result: WRN inhibitor)
Cc1ccc2nc(SCC(=O)NCc3ccco3)c(C#N)cc2c1	POLB inh inconclusive, Pol eta inh inconclusive
COc1ccccc1CNC(=O)C1CCCN(C(=O)c2cnn(-c3ccc(F)cc3)c2-n2cccc2)C1 (centres undefined)	none (no result: WRN inhibitor)
Cc1ccc(NS(=O)(=O)c2ccc(/C=C/C(=O)O)cc2)cc1Cl	none
N#C/C(=C(/O)COC(=O)CCc1ccc(S(=O)(=O)N2CCOCC2)cc1)c1nc2ccccc2[nH]1	POLB inh 35µM, Pol eta inh 14µM
CCOC(=O)c1c(N)n(-c2ccc(CC)cc2)c2nc3ccccc3nc12	none (no result: WRN inhibitor)
CCOC(=O)C1CCCN(c2c(C(=O)c3ccccc3)cnc3ccc(F)cc23)C1 (centres undefined)	POLI inh inconclusive (no result: WRN inhibitor)
CC(C)c1nc(N2CCN(C(=O)c3ccccc3)CC2)c(C#N)c2c1COC(C)(C)C2	POLI inh inconclusive
COC(=O)C1OC(=O)C2O[C@@]23[C@]2(C)C(OC(C)=O)CC4C(C)(C)C(=O)CC[C@]4(C)C2CC[C@@]13C (some centres undefined)	none (no result: POLB inh, WRN inhibitor, POLI inh, Pol eta inh, FEN1 inh)
COc1ccc([C@]23Cc4cc(OC)c(OC)cc4C(O2)c2c(cc(C)n(Cc4ccccc4)c2=O)O3)cc1	none (no result: Pol kappa inh, WRN inhibitor, POLI inh, Pol eta inh, FEN1 inh)
Cc1ccc(NC(=O)c2nc[nH]c2C(=O)N2CCOCC2)c(C(=O)c2ccccc2)c1	POLB inh inconclusive, POLI inh 79µM
CC(=O)Oc1cc(OC(C)=O)c2c(=O)cc(-c3ccc(OC(C)=O)c(OC(C)=O)c3)oc2c1	Pol kappa inh 8.9µM (no result: POLB inh, WRN inhibitor, POLI inh, Pol eta inh, FEN1 inh)
COc1ccc2c(c1)C(c1ccccc1OC)CC(=O)O2 (centres undefined)	Pol kappa inh 39.8µM (no result: POLB inh, WRN inhibitor, POLI inh, Pol eta inh, FEN1 inh)
Cc1ccc(N2C(=O)c3cccc4c(N)ccc(c34)C2=O)c2cccnc12	Pol kappa inh inconclusive, POLB inh inconclusive, WRN inhibitor inconclusive, POLI inh 79.4µM, Pol eta inh inconclusive, FEN1 inh inconclusive
O=C(COc1ccc2oc(-c3ccccc3)cc(=O)c2c1)NCc1ccco1	POLB inh 22µM, WRN inhibitor inconclusive, POLI inh inconclusive, Pol eta inh inconclusive
COc1ccc(CCNC(=O)CSc2ncc3c(n2)-c2cc(Cl)ccc2N(Cc2ccccc2)S3(=O)=O)cc1OC	none (no result: WRN inhibitor)
CC(=O)c1ccccc1NS(=O)(=O)c1cccc2nonc12	none
Cc1sc(NC(=O)C2c3ccccc3Oc3ccccc32)c(C(=O)OC(C)C)c1C	none (no result: WRN inhibitor)
N#C/C(=C\c1ccccc1O)C(=O)Nc1cccnc1	POLI inh 89µM, Pol eta inh inconclusive
Cc1ccc(NC(=O)Nc2nnc(SCC(=O)N3CCC(C)CC3)s2)cc1	none (no result: WRN inhibitor)
COc1cccc(OC)c1Cn1nnc2c(=O)[nH]c(C3CCN(C(=O)c4ccccc4)CC3)nc21	none (no result: WRN inhibitor)
Cc1cccc(Oc2cc([N+](=O)[O-])cc3c2C(=O)Nc2ccccc2O3)c1	POLB inh inconclusive, POLI inh 79.4µM, Pol eta inh inconclusive
O=C1CC(=O)CC(c2ccco2)C1	Pol kappa inh inconclusive, POLB inh inconclusive, POLI inh inconclusive, Pol eta inh 17.8µM
COc1ccc(CCNC(=O)CS(=O)Cc2nc(-c3ccc(C)cc3)oc2C)c(OC)c1 (centres undefined)	none (no result: WRN inhibitor)
COc1cccc(NC(=O)CN(C)C(=O)CCc2nc3sc4c(c3c(=O)[nH]2)CCCC4)c1	POLB inh 35.5µM, WRN inhibitor inconclusive, POLI inh 28.2µM, Pol eta inh 22.4µM
Nc1nc(=S)[nH]c(N)c1N	none (no result: POLB inh, WRN inhibitor, Pol eta inh)
O=C(COc1c(Cl)cccc1Cl)NN1C(=O)CSC1=S	POLI inh 18µM
CN(C)c1ccc(/C=N/NC(=O)C2COc3ccccc3O2)o1 (centres undefined)	none
Cc1ccc(C(C)C)c(OCC(=O)NCC2(N3CCOCC3)CCCCC2)c1	none (no result: WRN inhibitor)
C#CCOCCOCCOCCNc1nc(N2CCN(C(=O)CCCCCCCCCCNC(=O)Cn3cc(C[C@@H](C)O)nn3)CC2)nc(N2CCN(C(=O)CCCCCCCCCCNC(=O)[C@H](CCCCN)n3cc(CCCC(=O)O)nn3)CC2)n1	none (no result: POLB inh)
CC(CNC(=O)Cn1ccc2cc(S(=O)(=O)N3CCCCC3)ccc21)c1ccccc1 (centres undefined)	none (no result: WRN inhibitor)
N#Cc1c(-c2ccc(Cl)cc2)cc(-c2cccs2)nc1SCC(=O)O	Pol kappa inh inconclusive, POLB inh inconclusive, WRN inhibitor inconclusive, POLI inh 17.8µM
CN(C)C(CNS(=O)(=O)c1cc([N+](=O)[O-])ccc1Cl)c1ccco1 (centres undefined)	POLI inh inconclusive, Pol eta inh 50µM (no result: POLB inh)
CN1CCN(CCCNc2nc3ccccc3c3nc(-c4ccccc4)nn23)CC1	FEN1 inh inconclusive (no result: POLB inh)
